High-throughput results: PubChem BioAssay, National Center for Advancing Translational Sciences (NCATS)
Lassa entry inh – qHTS for Inhibitors of binding or entry into cells for Lassa Virus; Lassa virus pseudotype entry inhibition, cell reporter; 300,000 tested, 1.2% active; Potency, µM (titrated, usually from 37.9 µM), for inactives: at the highest dose activity change, negative = inhibition, hits mostly inhibitors; calls by dose curve; tested in HEK293 cells; note: potency is the fitted concentration of half-maximal effect; nearly all actives have a fitted effect of over 50% in size
HCV inh – qHTS Assay for Inhibitors of Hepatitis C Virus (HCV); Huh7.5.1 HCVcc-Cre infection, luciferase reporter, 44 h; Potency, µM (highest dose often 41.8 µM), inactives show at the top dose activity change, negative = inhibition, hits mostly inhibitors; 340,000 tested, 3.4% active; AID 651820, 2012; note: potency is the fitted concentration of half-maximal effect
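Reporter virus HCVcc-Cre (~0.5 moi) infects cells exposed to compound; seeding density 1,000 cells/well with 4 h settling beforehand. Luminescence, 15 sec read, taken 44 h post-infection following a 15 min RT substrate incubation.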
Marburg entry inh – qHTS for inhibitors of binding or entry into cells for Marburg Virus. Marburg virus pseudotyped entry inhibition, cell reporter. Potency, µM (highest dose often 37.8 µM), for the others: top-dose activity change, negative = inhibition, hits mostly inhibitors. 300,000 tested, 1.8% active. AID 540276, 2011; calls by dose curve; tested in HEK293 cells; note: potency is the fitted concentration of half-maximal effect
Pf growth 96h – Primary qHTS for delayed death inhibitors of the malarial parasite plastid, 96 hour incubation. 320,000 tested, 6.9% active. AID 504834, 2011. P. falciparum luciferase reporter growth, 96 h. Potency, µM (series often up to 28.7 µM), without a hit: at the top dose activity change, negative = inhibition, most hits filed as inhibitors; note: potency is the fitted concentration of half-maximal effect
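Erythrocytes infected with luciferase-expressing P. falciparum were dispensed at 2% hematocrit and 0.05% parasitemia (final), then incubated with compounds 96 hours at 37 C in 5% CO2. Luminescence after detection reagent addition reported growth.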
HCMV inh – qHTS Assay for inhibitors of the human cytomegalovirus (HCMV); HFF cells, HCMV-luciferase reporter, 72 h; active compounds read low; activity change, negative = inhibition, % at 57.5 µM; 410,000 tested, 4.5% active; in the data active = activity change below about -60%; inconclusive = no clear call, values can overlap the other calls; inactive = above about -39%
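Steps: HFFs plated, 16 h 37C; compounds added; HCMV-luciferase added to MOI 1 PFU/cell; 72 h 37C; OneGlo reagent, 5 min room temperature; luminescence read, normalized to controls.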
Pf growth 48h – Primary qHTS for delayed death inhibitors of the malarial parasite plastid, 48 hour incubation; P. falciparum luciferase growth in erythrocytes, 48 h; Potency, µM (doses to about 28.7 µM), for the others: at the top dose activity change, negative = inhibition, usual class: inhibitors; 310,000 tested, 5.9% active; AID 504832, 2011; note: potency is the fitted concentration of half-maximal effect
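First compound was added to culture medium, then infected red cells at 0.1% parasitemia and 2% hematocrit (final). After incubation at 37 C under 5% CO2, luciferase detection reagent was dispensed and light output recorded.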
* = called active by the depositor; ? = inconclusive; · = no result given; [ ] = dose if it differs, or a comment. In the library only some 14% were active in any assay of this set; here they are far more common. Unless noted, calls come from the whole dose curve; as a rule, active = well fitted inhibition curve with a large enough effect; inconclusive = small, poorly fitted or top-dose-only effect, or another doubt; inactive = no such curve, though single readings can be large or run the other way. % is set by controls: 0 for no effect and ±100 for the full control effect.

SMILES	Lassa entry inh	HCV inh	Marburg entry inh	Pf growth 96h	HCMV inh	Pf growth 48h
Cc1ccccc1NC(=O)Cc1nc(COC(=O)CCNS(=O)(=O)c2ccccc2)cs1	12.3%	?	?	?	-29.1	10.4µM*
Cc1csc2c(N3CCN(C(=O)c4ccc(C(C)(C)C)cc4)CC3)ncnc12	·	?	·	0.0%	-63.1*	31.3%
COc1ccc(Cl)cc1N1C(=O)/C(=C/c2sccc2C)N=C1SCC(=O)NC1CC1	?	?	10µM*	·	51.7	·
Nc1nnc(Cc2ccc(F)cc2)s1	·	5.5%	·	1.9%	5.4	10.4µM*
Cc1ccc(C)c(NC(=O)Cc2csc(-c3ccccc3)n2)c1	-1.4%	10.3%	?	0.0%	-26.6	13.8%
CC1(C)Cc2c(cnn2-c2cccc(F)c2)C(NC(=O)c2csnn2)C1 (stereo not drawn)	-7.3%[46.1 µM]	-19.6%	?	6.57µM*	25.5	38.7%
CC(C)C(c1nnnn1Cc1ccco1)N1CCN(C2CCCC2)CC1 (stereo not drawn)	2.4%	19.7%	1.1%	1.0%	-5.3	9.0%
Oc1[nH]c2ccc(Br)cc2c1N=Nc1ccc(C(F)(F)F)cn1	-6.8%[46.1 µM]	?	-19.8%[46.1 µM]	9.28µM*	48.0	?
CCOC(=O)Cc1csc(SCC(=O)Nc2cccc(Cl)c2)n1	-15.8%	-7.5%	?	42.3%	70.8	·
COc1cccc(CNCCSc2nnnn2C)c1OCc1ccc(Cl)cc1Cl	?	·	?	·	-60.6*	·
COc1cc([C@H](O)C(=O)O)ccc1O	·	·	7.5%	·	·	·
CC1(c2ccc(Cl)cc2)CC(C)(C)N(C(=O)c2cccc(F)c2)c2ccccc21 (stereo not drawn)	-13.8%[46.1 µM]	·	·	·	-64.8*	·
COCCNc1nc(Oc2ccc(C(N)=O)cc2)c2sccc2n1	·	·	·	·	25.7	·
O=C(c1ccc(O)c(Br)c1)c1cc(Br)ccc1O	-11.6%[46.1 µM]	4.1%	?	·	-16.6	·
N#Cc1ccccc1NC(=O)C(=O)NCCc1csc(-c2ccc(F)cc2)n1	-6.0%[46.1 µM]	·	·	-22.8%	-14.3	-2.2%
O=C(NC(c1ccc(-c2ccccc2)cc1)c1cnccn1)C1CCN(Cc2cccs2)CC1 (stereo not drawn)	·	·	·	·	5.2	·
COc1ccc(C(=O)Nc2nc(-c3ccc(Br)cc3)ns2)cc1	?	·	3.8%[46.1 µM]	·	?	·
Cc1sc2ncnc(NCC(c3ccco3)N3CCCC3)c2c1C (stereo not drawn)	-25.0%	?	?	8.28µM*	-0.7	10.4µM*
O=C1C=CC(=O)N1c1ccc2c(c1)C(NC(=O)C(F)(F)F)c1ccccc1-2 (stereo not drawn)	-20.8%	?	-34.3%	·	0.0	·
CCn1cc(C(=O)O)c(=O)c2cc(F)c(N3CCN(C(=S)NC(=O)c4ccccc4)CC3)cc21	7.2%	23.1%	-6.7%[46.1 µM]	?	-34.8	?
S=C(NCc1ccncc1)Nc1cc(Cl)cc(Cl)c1	·	17.5%	·	35.2%	-35.2	13.1µM*
Cc1c(NC(=O)COC(=O)COc2ccc(Nc3ccccc3)cc2)c(=O)n(-c2ccccc2)n1C	-10.4%	15.6%	?	-5.2%	-2.7	25.3%
Cc1ccc(S(=O)(=O)Nc2cc(C)cn(Cc3ccccc3)c2=O)cc1	?	-28.9%	?	2.0%	?	?
C#CCOCCOCCOCCNc1nc(N2CCN(C(=O)Cn3cc(CCO)nn3)CC2)nc(N2CCN(C(=O)[C@H]([C@@H](C)CC)n3cc(CCCCN)nn3)CC2)n1	·	-3.4%[8.37 µM]	·	·	-27.7	·
COc1ccc(OC)c(CNc2ncnc3c2nc2n3CCCC2)c1	?	·	·	·	-30.6	·
SMILES	Lassa entry inh	HCV inh	Marburg entry inh	Pf growth 96h	HCMV inh	Pf growth 48h
O=C(NCc1ccco1)c1cccc2c1C(=O)c1ccc(/C=C/c3ccccc3)cc1S2(=O)=O	·	?	·	·	4.8	·
COC(=O)c1ccc(/C=C/C(=O)c2ccc(OC)c(OC)c2)cc1	-22.0%	?	-1.9%	?	·	10.4µM*
CCCc1cc2c(=O)c(-c3ccccn3)c(C)oc2cc1O	24.7%	-6.5%	14.1%	9.28µM*	51.2	?
Cc1cccc(OCC(=O)Nc2nc3c(s2)CC(C(C)(C)C)CC3)c1C (stereo not drawn)	5.3%[46.1 µM]	·	9.5%[46.1 µM]	·	7.9	·
c1ccc(CCc2nn3c(-c4ccncc4)nnc3s2)cc1	-17.3%	-19.1%	?	-8.7%	?	?
CCn1ccc2cc(S(=O)(=O)N3CCC(C(=O)NCc4ccc(OC(C)C)cc4)CC3)ccc21	-1.5%[46.1 µM]	·	·	·	-2.6	·
O=C1Nc2ccccc2C12OCC1(CO2)COC2(OC1)C(=O)Nc1ccccc12 (stereo not drawn)	?	-17.5%	3.7%	38.1%	2.9	·
COc1ccc(C2c3cc(OC)c(OC)cc3CCN2C(=O)c2ccccc2)cc1OC (stereo not drawn)	?	11.3%	-2.5%[46.1 µM]	2.08µM*	8.5	?
CCC(C)NC(=O)c1ccc2nc(Cc3ccc(OC)cc3)oc2c1 (stereo not drawn)	?	-4.9%	2.8%[46.1 µM]	-11.1%	4.5	?
O=C(Nc1ccc(-c2noc(-c3ccccc3F)n2)cc1)c1cccs1	6.7%	-18.8%	-24.0%	9.28µM*	24.4	16.3%
CC(NC(=O)COC(=O)c1c[nH]c2ccccc12)c1ccccc1 (stereo not drawn)	8.91µM*	0.0%	12.9%	·	24.7	·
Cc1cc(C(=O)N/N=C/c2cc(Br)cc(Br)c2OC(=O)c2cccc(F)c2)n[nH]1	11.6µM*	?	18.3µM*	?	-96.0*	11.7µM*
CCCS(=O)(=O)c1nc(S(=O)(=O)c2ccc(C)cc2)c(N(C)Cc2ccccc2)s1	-20.4%[46.1 µM]	·	?	·	?	·
CC/C=C/C(=O)N1CC2(CC(c3cccc(NC(=O)COc4ccc(Cl)cc4)c3)=NO2)C[C@H]1C(N)=O (stereo partly drawn)	·	-28.1%	·	4.65µM*	6.2	10.4µM*
COc1cccc(NC(=O)CSc2ncnc3c2cnn3Cc2ccccc2)c1	-4.9%	-4.7%	-12.8%	·	-3.0	-27.9%
OCC(O)C(O)C(O)CO (stereo not drawn)	·	·	·	-9.6%	·	-4.9%
CCOC(=O)COc1ccccc1C1C(C(=O)OC)=C(C)NC2=C1C(=O)c1ccccc12 (stereo not drawn)	-7.2%[46.1 µM]	·	?	·	-9.3	·
COc1ccc2[nH]cc(CCn3ccc(=O)c(C)c3C)c2c1	7.9%[46.1 µM]	11.8%	11.0%[46.1 µM]	?	-38.3	?
COc1ccc(N(Cc2cc3cc(OC)ccc3[nH]c2=O)S(=O)(=O)c2ccc(NC(C)=O)cc2)cc1	·	?	·	9.28µM*	-19.0	2.33µM*
CCOc1ccc(C(=O)CCC(=O)N2CCN(c3ccc(O)cc3)CC2)cc1	·	15.2%	·	·	-26.6	·
CCCN(CCC)CC(O)COc1ccc([N+](=O)[O-])cc1 (stereo not drawn)	5.2%	-17.1%	13.9%[46.1 µM]	14.7µM*	-6.9	?
O=C(CCCc1nc2ccccc2s1)Nc1nccs1	-2.2%	-7.0%	?	?	154.2	-25.5%
